Source: PubChem (National Center for Advancing Translational Sciences (NCATS))
Cruzain noTriton = blocks cruzain activity in detergent-free assay. purified cruzain, Z-FR-AMC fluorescence, no detergent. Potency, µM, for the others: max response, negative = inhibition, most hits filed as inhibitors. 200,000 tested, 2.3% active. AID 1476;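 note: plate controls were enzyme without inhibitor for no effect and buffer without enzyme for full effect; nearly all actives have a fitted effect of over 40% in size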
Target sequence (P25779 123-467 limits assumed): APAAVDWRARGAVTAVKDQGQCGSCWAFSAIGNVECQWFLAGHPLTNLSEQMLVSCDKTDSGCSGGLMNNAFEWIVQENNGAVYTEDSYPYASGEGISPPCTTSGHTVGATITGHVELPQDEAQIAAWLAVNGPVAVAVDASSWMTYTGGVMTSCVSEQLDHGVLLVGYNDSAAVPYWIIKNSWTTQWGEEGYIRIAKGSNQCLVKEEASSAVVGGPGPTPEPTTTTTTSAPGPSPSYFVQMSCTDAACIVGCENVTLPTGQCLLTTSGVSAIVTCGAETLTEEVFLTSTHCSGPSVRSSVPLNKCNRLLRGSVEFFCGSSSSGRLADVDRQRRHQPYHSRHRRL
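Detergent-free condition (0.00005% Triton X-100) in acetate buffer pH 5.5 with DTT. 1.5 nM enzyme and compound were pre-mixed 15 min, then 2 uM Z-FR-AMC substrate added; reaction progress from fluorescence change between first and third reads (60 s).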
Cruzain inh Det = blocks cruzain activity in presence of Triton detergent. P25779. purified cruzain, Z-FR-AMC fluorescence, 0.01% Triton. Potency, µM, inactives show max response, negative = inhibition, actives largely listed as inhibitors. 200,000 tested, 0.43% active;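 note: plate controls were neutral wells for no effect and buffer without enzyme for full effect; nearly all actives have a fitted effect of over 40% in size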
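Purified cruzain (1.5 nM final) was preincubated with compounds for 15 min at room temperature in 100 mM sodium acetate pH 5.5, 5 mM DTT, 0.01% Triton X-100. Reaction started with 2 uM Z-FR-AMC; AMC fluorescence change over 60 s gave activity.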
An asterisk follows results filed as active; ? = inconclusive. A selection: hits, their analogues and other compounds. The true share with any hit is near 2.5%. Calls come from the whole dose curve; as a rule, active = well fitted curve in the direction sought with a large enough effect; inconclusive = small, poorly fitted or top-dose-only effect, or another doubt; inactive = no such curve, though single readings can be large; an effect the other way counts as inactive or inconclusive. Potency is the fitted concentration of half-maximal effect.

SMILES	Cruzain noTriton	Cruzain inh Det
CCOc1c(Br)cc(/C=N\NC(=O)c2ccccc2)cc1OC	-4%	-5%
O=C(NCCc1cn2ccccc2n1)c1ccccc1F	?	-14%
COc1ccc2c(c1)c1c(c(=O)n(-c3ccc(C)cc3)c(=O)n1CC(=O)Nc1cc(C)ccc1C)n2C	-7%	-2%
O=C(Nc1ccc2oc(-c3cc(Br)ccc3Cl)nc2c1)c1cc2ccccc2o1	3%	1%
Cc1ccc(S(=O)(=O)OCC(=O)O)cc1	-1%	3%
Cc1noc(/C=C/c2cccs2)c1S(=O)(=O)N1CCC(C(=O)NCc2ccccc2Cl)CC1	13µM*	-5%
COc1cc(CCNC(=O)c2ccc3c(c2)c(C)c(C)n3Cc2cccc(C)c2)cc(OC)c1OC	-8%	-1%
O=C(Cc1ccc(NC(=O)N2CCCCc3ccccc32)cc1)NCc1ccccc1Br	-25%	-3%
O=C(NCc1ccccc1)C12CN(Cc3ccccc3)CC1C(c1cccc([N+](=O)[O-])c1)=NO2 (configuration not stated)	-26%	4%
CN1c2cccc3cccc(c23)N(C)C1c1cccs1	-5%	-1%
COC(=O)c1ccccc1NC(=O)CSc1nc(=O)cc(N)n1-c1ccccc1	-1%	25µM*
COc1ccc(NS(=O)(=O)c2ccc(NC(=S)NC(=O)c3ccc(Br)cc3)cc2)nn1	2%	-7%
COc1ccc(Cn2c(=O)c3oc4ccccc4c3n(Cc3ccccc3)c2=O)cc1	-1%	0%
NC(N)=NC[C@H](N)C(=O)O	-6%	1%
CCCOc1ccc(Oc2nc(NC)nc(N3CCOCC3)n2)nn1	7%	5%
Cc1nnc(NC(=O)Nc2cccc(Cl)c2)s1	0%	1%
COc1ccc(NC(=O)CN(C)S(=O)(=O)c2ccc(C(=O)N3CCOCC3)s2)cc1	1%	1%
COc1ccc(Nc2ccc3cc(S(=O)(=O)N4CCCC4)ccc3n2)cc1OC	-13%	-7%
CCc1ccc(CNC(=O)C2CCN(C(=O)c3ccc(-n4ccc5ccccc54)s3)CC2)cc1	10%	-4%
Cc1ccc(C)c(N2CCN(CCCNC(=O)C3COc4ccccc4C3)CC2)c1 (configuration not stated)	5%	0%
CC(=O)c1cccc(NC(=O)CCCN2C(=O)COc3ccc(C)cc32)c1	?	18µM*
COC(=O)[C@@]1(Cc2ccc(OC)cc2)[C@H]2c3cc(C(=O)N4CCCC4)n(CCc4c[nH]c5cc(F)ccc45)c3C[C@H]2CN1C(=O)c1ccccc1	?	2%
Cc1cccc(N=C2NN=C(c3c(C)[nH]c4ccccc34)CS2)c1	?	-4%
Cc1nc(-c2cccc(NS(=O)(=O)c3ccc4ccccc4c3)c2)cs1	25µM*	-1%
CCOc1ccc(N/N=C(/C#N)C(N)=O)cc1	-21%	-9%
SMILES	Cruzain noTriton	Cruzain inh Det
Cc1ccccc1OCC(=O)Nc1sc(C(=O)Nc2cccc(C)c2C)c(C)c1C#N	7.9µM*	5%
C[C@H]1C[C@H]2[C@H]3CCC4=CC(=O)C=C[C@@]4(C)[C@]3(F)[C@H](O)C[C@]2(C)[C@@]1(O)C(=O)COP(=O)(O)O	-1%	0%
COc1ccc(-n2nc3cc(C)c(NC(=S)NC(=O)c4ccccc4C)cc3n2)cc1	13µM*	-3%
O=C(c1cc(C(=O)NCc2ccc(Cl)cc2)c(=O)n(Cc2ccc(Cl)cc2)c1)c1cc(F)ccc1O	16µM*	-4%
O[C@@H]([C@H](O)[C@@H](O)CBr)[C@@H](O)CBr	-4%	2%
Cc1ccc(C)c(S(=O)(=O)c2nnn3c2nc(N2CCCCC2)c2sccc23)c1	?	-7%
O=C(O)c1cc(-c2ccc(-c3ccccc3)cc2)nc2cc3ccccc3cc12	-6%	-6%
N#Cc1c(NC(=O)CCC(=O)O)sc2c1CCCC2	4%	-1%
O=C(CCc1ccccc1)N/N=C/c1cc(Br)ccc1O	20µM*	-5%
CCc1ccccc1Nc1nc2ccccc2c2nncn12	-3%	-5%
c1ccc(CCNc2nc3ccccc3n3nnnc23)cc1	13µM*	3%
O=C(C1=C[C@@H]2[C@H]3C(=O)N(c4cccc(Cl)c4)C(=O)[C@H]3[C@@H](C(=O)c3ccc(Cl)cc3)N2C=C1)c1ccccc1	16µM*	0%
CC1CCC(C(=O)O)([C@H](Br)C(=O)O)CC1 (some centres not stated)	1%	3%
O=C(Cc1ccc(Br)cc1)NC1CCCCC1	4%	-6%
O=C1c2ccccc2-c2onc3c(Oc4ccccc4)cc(O)c1c23	20µM*	-2%
Cc1cc(C(=O)Nc2sc3c(c2C#N)CCC(C)C3)cs1 (configuration not stated)	?	3%
Cc1ccc2[nH]c(=O)c(CN(Cc3cccs3)Cc3nnnn3Cc3ccccc3)cc2c1	3%	-4%
Cc1cc(Cl)ccc1NC(=O)CN1C(=O)CSc2ccc(S(=O)(=O)N(C)C)cc21	-25%	0%
CCOC(=O)C1=C(N)n2c(s/c(=C\c3ccco3)c2=O)=C(C(=O)OC(C)C)C1c1ccco1 (configuration not stated)	10µM*	-8%
C1CCOC1	5%	3%
CC(C)c1ccc(NC(=O)c2cc3c(s2)-c2ccccc2SC3)cc1	10µM*	-4%
CCOc1cc(-c2ccc(N)c(OCC)c2)ccc1N	25µM*	-8%
COc1ccc(C)cc1Nc1nc(-c2c[nH]c3ccccc23)cs1	16µM*	-3%
CCCCNC(=O)c1cc2c(=O)n3cccc(C)c3nc2n(Cc2ccccc2)c1=N	?	28µM*
COc1ccc(N2CC(c3nc(-c4ccccc4C)no3)CC2=O)cc1Cl (configuration not stated)	?	-10%
SMILES	Cruzain noTriton	Cruzain inh Det
CCOc1ccc(N(CC)S(=O)(=O)c2cc(Br)cc3c2N(C(C)=O)C(C)C3)cc1 (configuration not stated)	?	-5%
C(=N\Nc1nc2ccccc2[nH]1)/c1cccs1	?	-27%
COc1ccc(C2=Nc3cccc4cccc(c34)N2)cc1	3.2µM*	-3%
Cc1cccc(C2=NN(c3ccc(Br)cc3)[C@@H](C(=O)N3CCOC3=O)[C@@H]2c2ccccc2)c1	18µM*	-10%
CCOc1ccccc1-n1nnc(-c2nsc(NC(=O)c3ccc(C)cc3)n2)c1C	3%	1%
Cc1cccc(C)c1OCCn1c(C2CC(=O)N(Cc3ccc(F)cc3)C2)nc2ccccc21 (configuration not stated)	21%	-7%
CCCNC(=O)CCC(=O)N1Cc2cccc(OC)c2Oc2ncccc21	0%	-2%
C=CCCC(=O)Nc1nc(C)c(-c2csc(Nc3cc(OC)ccc3OC)n2)s1	?	-1%
COc1cccc(Cc2nc3ccccc3nc2SCC(=O)NCc2ccc(C)cc2)c1	?	2%
c1ccc(-c2ccc(CN3C[C@@H]4C(c5ccccc5)C5(c6ccccc6)CC4(C5)[C@H]3c3ccccc3)cc2)cc1 (some centres not stated)	1%	4%
O=C(Nc1cccc(S(=O)(=O)Nc2ccccc2Cl)c1)c1ccc(N2CCCC2)c([N+](=O)[O-])c1	10µM*	-1%
CCS(=O)(=O)N1Cc2ccccc2CC1C(=O)Nc1nnc(SCc2c(Cl)cccc2Cl)s1 (configuration not stated)	7.9µM*	-1%
